Source: the supplement of paper PMC10849652
The full data set covers some 7,900 targets. This sample favours those with a hit. About 0.6% of all pairs of compound and target were hits. Unmarked numbers belong to inactive results.

How the values were obtained:
Experiment in all cases: log2 fold change, soluble protein after heating vs DMSO (PISA); higher = thermal stabilisation; K562 cells, 10 uM, 30 min; active = over 0.2 and 3.5 SD of the protein, either way, in both replicates (recomputed)
[1] = compound: COC1=CC=C(C=C1)CN2C=CC3=C2C=C(C=C3)C(=O)NO
Summary of the method: (§1)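 Values are thermal stability changes relative to control samples and are taken from duplicates. They are stated as log2 fold changes. Before quantification by TMTpro 16plex LC-MS/MS with equalised channel sums, K562 cells at 2×10^6 cells/mL were treated with 10 μM compound for 30 min, heated in aliquots for 3 min across 48°C-58°C, pooled, extracted in PBS with 0.5% NP-40 at 4°C, and centrifuged at 21,000xg for 90 min to give the soluble supernatant.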

filanesib = compound: CON(C)C(=O)N1N=C(c2cc(F)ccc2F)S[C@@]1(CCCN)c1ccccc1 [filanesib]
Summary of the method: as §1

zotarolimus = compound: CO[C@H]1C[C@@H]2CC[C@@H](C)[C@@](O)(O2)C(=O)C(=O)N2CCCC[C@H]2C(=O)O[C@H]([C@H](C)C[C@@H]2CC[C@H](n3cnnn3)[C@H](OC)C2)CC(=O)[C@H](C)/C=C(\C)[C@@H](O)[C@@H](OC)C(=O)[C@H](C)C[C@H](C)/C=C/C=C/C=C/1C [zotarolimus]
Summary of the method: as §1

idasanutlin = compound: COc1cc(C(=O)O)ccc1NC(=O)[C@@H]1N[C@@H](CC(C)(C)C)[C@](C#N)(c2ccc(Cl)cc2F)[C@H]1c1cccc(Cl)c1F [idasanutlin]
Summary of the method: as §1

alisertib = compound: COc1cc(Nc2ncc3c(n2)-c2ccc(Cl)cc2C(c2c(F)cccc2OC)=NC3)ccc1C(=O)O [alisertib]
Summary of the method: as §1

[2] = compound: COc1cc2nc(-c3cc(F)ccc3O)nc(N[C@@H]3CNC[C@H]3C(C)(C)O)c2cc1OC
Summary of the method: as §1

gefitinib = compound: COc1cc2ncnc(Nc3ccc(F)c(Cl)c3)c2cc1OCCCN1CCOCC1 [gefitinib]
Summary of the method: as §1

[3] = compound: COc1cccc2cc(-c3nc([C@H]4CC[C@H](C(=O)O)CC4)n4ncnc(N)c34)[nH]c12
Summary of the method: as §1

lapatinib = compound: CS(=O)(=O)CCNCc1ccc(-c2ccc3ncnc(Nc4ccc(OCc5cccc(F)c5)c(Cl)c4)c3c2)o1 [lapatinib]
Summary of the method: as §1

[4] = compound: CS(=O)(=O)c1ccc(-c2cnc(N)c(C(=O)Nc3ccccc3)n2)cc1
Summary of the method: as §1

crizotinib = compound: C[C@@H](Oc1cc(-c2cnn(C3CCNCC3)c2)cnc1N)c1c(Cl)ccc(F)c1Cl [crizotinib]
Summary of the method: as §1

[5] = compound: C[C@H](C1=CC=C(C=C1)C(=O)NC2=C3C=CNC3=NC=C2)N
Summary of the method: as §1

duvelisib = compound: C[C@H](Nc1ncnc2nc[nH]c12)c1cc2cccc(Cl)c2c(=O)n1-c1ccccc1 [duvelisib]
Summary of the method: as §1

tozasertib = compound: Cc1cc(Nc2cc(N3CCN(C)CC3)nc(Sc3ccc(NC(=O)C4CC4)cc3)n2)n[nH]1 [tozasertib]
Summary of the method: as §1

[6] = compound: Cc1cc(SCc2sc(-c3ccc(C(F)(F)F)cc3)nc2C)ccc1OCC(=O)O
Summary of the method: as §1

doramapimod = compound: Cc1ccc(-n2nc(C(C)(C)C)cc2NC(=O)Nc2ccc(OCCN3CCOCC3)c3ccccc23)cc1 [doramapimod]
Summary of the method: as §1

ispinesib = compound: Cc1ccc(C(=O)N(CCCN)[C@@H](c2nc3cc(Cl)ccc3c(=O)n2Cc2ccccc2)C(C)C)cc1 [ispinesib]
Summary of the method: as §1

pictilisib = compound: CS(=O)(=O)N1CCN(Cc2cc3nc(-c4cccc5[nH]ncc45)nc(N4CCOCC4)c3s2)CC1 [pictilisib]
Summary of the method: as §1

[7] = compound: C[C@@H]1COCCN1C2=NC(=NC(=C2)C3(CC3)S(=O)(=O)C)C4=C5C=CNC5=CC=C4
Summary of the method: as §1

gandotinib = compound: Cc1cc(Nc2cc(CN3CCOCC3)c3nc(C)c(Cc4ccc(Cl)cc4F)n3n2)n[nH]1 [gandotinib]
Summary of the method: as §1

Chain of UniProt P28065 (P28065 whole entry, looked up): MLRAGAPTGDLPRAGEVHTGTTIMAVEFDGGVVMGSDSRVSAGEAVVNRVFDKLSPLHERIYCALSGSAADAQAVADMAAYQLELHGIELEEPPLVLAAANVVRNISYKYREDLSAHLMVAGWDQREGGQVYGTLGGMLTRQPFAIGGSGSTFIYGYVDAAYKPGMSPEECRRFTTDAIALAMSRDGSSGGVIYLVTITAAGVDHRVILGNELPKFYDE
Chain of UniProt P41247 (P41247 whole entry, looked up): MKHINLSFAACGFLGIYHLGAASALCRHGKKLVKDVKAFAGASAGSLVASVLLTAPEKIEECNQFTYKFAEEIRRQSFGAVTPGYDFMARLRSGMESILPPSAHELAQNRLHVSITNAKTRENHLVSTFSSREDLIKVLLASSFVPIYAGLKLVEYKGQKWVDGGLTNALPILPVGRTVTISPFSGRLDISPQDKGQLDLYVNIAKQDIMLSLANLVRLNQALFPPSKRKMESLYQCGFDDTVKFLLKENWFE
Chain of UniProt Q16822 (Q16822 whole entry, looked up): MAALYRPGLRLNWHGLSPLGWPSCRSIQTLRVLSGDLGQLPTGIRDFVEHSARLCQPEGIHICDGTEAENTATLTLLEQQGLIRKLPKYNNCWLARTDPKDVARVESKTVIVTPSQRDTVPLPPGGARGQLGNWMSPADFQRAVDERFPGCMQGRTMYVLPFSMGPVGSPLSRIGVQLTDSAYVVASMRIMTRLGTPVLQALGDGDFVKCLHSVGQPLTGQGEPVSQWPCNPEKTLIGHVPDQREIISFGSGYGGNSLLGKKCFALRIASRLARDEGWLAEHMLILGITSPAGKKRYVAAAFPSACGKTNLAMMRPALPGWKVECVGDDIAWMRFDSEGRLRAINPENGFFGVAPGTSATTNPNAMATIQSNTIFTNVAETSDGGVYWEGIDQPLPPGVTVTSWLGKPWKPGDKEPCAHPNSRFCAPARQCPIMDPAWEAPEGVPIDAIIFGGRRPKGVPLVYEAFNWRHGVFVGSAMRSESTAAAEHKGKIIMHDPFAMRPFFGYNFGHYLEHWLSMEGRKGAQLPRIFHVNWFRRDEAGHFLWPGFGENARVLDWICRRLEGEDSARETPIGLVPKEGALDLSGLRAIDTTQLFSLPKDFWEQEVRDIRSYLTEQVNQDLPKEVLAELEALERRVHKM
Chain of UniProt Q16513 (Q16513 whole entry, looked up): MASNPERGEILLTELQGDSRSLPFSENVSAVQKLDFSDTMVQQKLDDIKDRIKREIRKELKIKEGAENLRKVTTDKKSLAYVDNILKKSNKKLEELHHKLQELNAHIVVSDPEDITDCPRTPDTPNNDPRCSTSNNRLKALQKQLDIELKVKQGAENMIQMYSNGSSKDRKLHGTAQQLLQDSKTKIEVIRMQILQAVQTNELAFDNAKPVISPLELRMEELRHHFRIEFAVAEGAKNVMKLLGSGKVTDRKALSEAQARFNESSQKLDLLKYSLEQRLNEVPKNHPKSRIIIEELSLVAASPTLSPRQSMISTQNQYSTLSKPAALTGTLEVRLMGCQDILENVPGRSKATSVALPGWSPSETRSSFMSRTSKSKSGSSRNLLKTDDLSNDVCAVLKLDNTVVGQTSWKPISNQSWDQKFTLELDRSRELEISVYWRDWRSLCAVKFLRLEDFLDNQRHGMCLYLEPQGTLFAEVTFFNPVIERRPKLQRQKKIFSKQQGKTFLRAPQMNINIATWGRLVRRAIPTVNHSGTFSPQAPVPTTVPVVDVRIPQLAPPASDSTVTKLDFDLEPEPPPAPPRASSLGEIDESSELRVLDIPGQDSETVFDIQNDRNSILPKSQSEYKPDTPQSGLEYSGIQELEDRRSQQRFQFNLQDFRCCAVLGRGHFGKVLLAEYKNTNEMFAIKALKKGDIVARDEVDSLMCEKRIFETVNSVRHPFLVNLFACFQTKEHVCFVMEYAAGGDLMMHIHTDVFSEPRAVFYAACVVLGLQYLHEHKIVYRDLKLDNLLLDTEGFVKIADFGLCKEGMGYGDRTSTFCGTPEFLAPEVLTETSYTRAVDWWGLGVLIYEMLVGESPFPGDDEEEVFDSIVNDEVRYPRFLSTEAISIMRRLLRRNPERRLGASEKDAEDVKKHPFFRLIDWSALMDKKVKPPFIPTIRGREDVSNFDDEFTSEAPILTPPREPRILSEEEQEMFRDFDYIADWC
Chain of UniProt Q8TCG2 (Q8TCG2 whole entry, looked up): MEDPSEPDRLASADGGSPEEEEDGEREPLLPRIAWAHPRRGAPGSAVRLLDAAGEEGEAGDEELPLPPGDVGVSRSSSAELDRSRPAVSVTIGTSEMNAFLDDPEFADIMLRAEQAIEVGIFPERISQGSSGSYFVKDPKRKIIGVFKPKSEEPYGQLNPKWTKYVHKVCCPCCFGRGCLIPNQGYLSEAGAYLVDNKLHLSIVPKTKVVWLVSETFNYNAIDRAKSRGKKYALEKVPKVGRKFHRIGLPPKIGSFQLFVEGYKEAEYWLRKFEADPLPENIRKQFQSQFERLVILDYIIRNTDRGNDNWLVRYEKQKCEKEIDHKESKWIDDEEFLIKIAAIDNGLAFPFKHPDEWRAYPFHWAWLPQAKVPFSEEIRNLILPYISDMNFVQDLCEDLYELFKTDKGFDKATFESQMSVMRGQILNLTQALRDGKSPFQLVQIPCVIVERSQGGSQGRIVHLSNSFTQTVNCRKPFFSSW
Chain of UniProt Q14289 (Q14289 whole entry, looked up): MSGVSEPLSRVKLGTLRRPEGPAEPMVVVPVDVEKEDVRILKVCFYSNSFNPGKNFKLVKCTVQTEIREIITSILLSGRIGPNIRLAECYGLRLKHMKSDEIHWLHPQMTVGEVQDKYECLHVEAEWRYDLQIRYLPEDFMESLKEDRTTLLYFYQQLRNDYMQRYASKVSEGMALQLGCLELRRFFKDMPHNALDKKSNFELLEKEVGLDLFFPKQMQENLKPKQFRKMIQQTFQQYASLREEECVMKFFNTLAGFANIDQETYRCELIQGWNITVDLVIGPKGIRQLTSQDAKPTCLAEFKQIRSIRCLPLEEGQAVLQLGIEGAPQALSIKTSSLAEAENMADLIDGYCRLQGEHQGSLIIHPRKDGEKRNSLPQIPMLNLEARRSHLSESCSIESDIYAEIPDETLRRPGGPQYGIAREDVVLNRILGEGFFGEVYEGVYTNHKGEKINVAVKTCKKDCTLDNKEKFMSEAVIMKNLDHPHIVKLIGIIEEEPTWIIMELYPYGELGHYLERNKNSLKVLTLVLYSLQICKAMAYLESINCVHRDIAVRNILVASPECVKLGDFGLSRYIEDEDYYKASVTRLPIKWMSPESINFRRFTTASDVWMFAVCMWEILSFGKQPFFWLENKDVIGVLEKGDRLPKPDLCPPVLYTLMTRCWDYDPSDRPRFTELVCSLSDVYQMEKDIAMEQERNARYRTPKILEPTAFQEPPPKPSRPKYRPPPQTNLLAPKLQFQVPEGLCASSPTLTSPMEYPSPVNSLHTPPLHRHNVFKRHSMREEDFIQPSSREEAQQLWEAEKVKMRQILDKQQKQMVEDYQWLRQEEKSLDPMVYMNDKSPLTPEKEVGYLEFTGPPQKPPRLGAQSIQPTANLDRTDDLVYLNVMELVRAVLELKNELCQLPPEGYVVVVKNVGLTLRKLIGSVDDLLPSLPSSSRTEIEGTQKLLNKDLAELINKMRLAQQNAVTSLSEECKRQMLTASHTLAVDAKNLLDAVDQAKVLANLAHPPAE
Chain of UniProt P51665 (P51665 whole entry, looked up): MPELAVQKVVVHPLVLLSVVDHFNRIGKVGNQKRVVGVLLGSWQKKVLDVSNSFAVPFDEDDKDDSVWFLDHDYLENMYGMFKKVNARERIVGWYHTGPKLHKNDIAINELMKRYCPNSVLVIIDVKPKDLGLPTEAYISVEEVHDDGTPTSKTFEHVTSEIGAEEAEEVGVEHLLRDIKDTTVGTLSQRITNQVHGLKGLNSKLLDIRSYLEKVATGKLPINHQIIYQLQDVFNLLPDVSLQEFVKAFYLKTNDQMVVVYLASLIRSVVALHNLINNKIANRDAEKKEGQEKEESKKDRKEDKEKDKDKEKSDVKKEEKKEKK
Chain of UniProt P06737 (P06737 whole entry, looked up): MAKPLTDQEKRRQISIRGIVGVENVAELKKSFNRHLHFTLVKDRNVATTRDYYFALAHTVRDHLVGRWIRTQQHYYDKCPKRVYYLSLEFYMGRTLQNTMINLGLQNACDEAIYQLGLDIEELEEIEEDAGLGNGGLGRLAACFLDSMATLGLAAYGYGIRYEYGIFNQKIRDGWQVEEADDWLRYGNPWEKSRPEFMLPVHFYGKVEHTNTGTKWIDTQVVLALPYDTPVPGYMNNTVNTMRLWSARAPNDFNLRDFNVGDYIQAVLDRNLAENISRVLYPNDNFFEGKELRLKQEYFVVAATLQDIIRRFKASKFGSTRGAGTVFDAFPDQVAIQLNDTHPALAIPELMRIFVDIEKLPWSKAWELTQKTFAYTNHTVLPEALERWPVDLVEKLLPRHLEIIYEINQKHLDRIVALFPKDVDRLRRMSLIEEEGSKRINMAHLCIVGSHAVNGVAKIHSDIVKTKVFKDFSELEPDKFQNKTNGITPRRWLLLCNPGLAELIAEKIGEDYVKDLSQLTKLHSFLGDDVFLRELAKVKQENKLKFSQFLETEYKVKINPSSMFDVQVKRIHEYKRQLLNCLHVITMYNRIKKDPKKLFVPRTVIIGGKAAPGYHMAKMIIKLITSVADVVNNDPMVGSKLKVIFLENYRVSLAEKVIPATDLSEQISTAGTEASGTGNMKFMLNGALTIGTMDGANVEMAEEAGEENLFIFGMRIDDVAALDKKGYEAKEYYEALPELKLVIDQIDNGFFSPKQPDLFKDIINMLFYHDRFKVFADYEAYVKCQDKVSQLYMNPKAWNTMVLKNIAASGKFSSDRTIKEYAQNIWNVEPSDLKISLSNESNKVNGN
Chain of UniProt P28072 (P28072 whole entry, looked up): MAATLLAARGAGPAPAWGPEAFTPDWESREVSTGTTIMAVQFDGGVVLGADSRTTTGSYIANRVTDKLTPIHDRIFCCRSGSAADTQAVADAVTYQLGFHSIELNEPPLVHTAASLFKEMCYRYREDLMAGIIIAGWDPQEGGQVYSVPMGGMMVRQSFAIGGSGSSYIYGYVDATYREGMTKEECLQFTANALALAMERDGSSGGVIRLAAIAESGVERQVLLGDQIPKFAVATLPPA

| Target | log2 fold change [1] | log2 fold change (filanesib) | log2 fold change (zotarolimus) | log2 fold change (idasanutlin) | log2 fold change (alisertib) | log2 fold change [2] | log2 fold change (gefitinib) | log2 fold change [3] | log2 fold change (lapatinib) | log2 fold change [4] | log2 fold change (crizotinib) | log2 fold change [5] | log2 fold change (duvelisib) | log2 fold change (tozasertib) | log2 fold change [6] | log2 fold change (doramapimod) | log2 fold change (ispinesib) | log2 fold change (pictilisib) | log2 fold change [7] | log2 fold change (gandotinib) |
| --- | --- | --- | --- | --- | --- | --- | --- | --- | --- | --- | --- | --- | --- | --- | --- | --- | --- | --- | --- | --- |
| PNPLA4 (UniProt P41247) | 0.041 | -0.184 | -0.142 | 0.003 | 0.026 | -0.133 | 0.015 | 0.113 | -0.049 | 0.319 | -0.651 (active) | 0.559 | -0.095 | -0.005 | 0.117 | 0.895 (active) | -0.093 |  |  |  |
| PLK1 (UniProt P53350) | 0.013 | 0.068 | -0.021 | 0.014 | 0.02 | 0.092 | -0.024 | -0.133 | 0.041 | -0.113 | -0.105 | 0.031 | 0.012 | 0.037 | -0.1 | 0.032 | 0.01 | -0.072 | -0.194 | 0.095 |
| PDS5B (UniProt Q9NTI5) | 0.065 | 0.104 | 0.037 | -0.07 | -0.05 | -0.188 | 0.123 | 0.078 | -0.206 | 0.03 | -0.229 | 0.041 | 0.004 | -0.604 (active) | 0.208 | -0.074 | -0.225 | 0.066 | 0.222 | -0.149 |
| PSMB9 (UniProt P28065) | 0.25 | 0.189 | -0.08 | -0.028 |  | 0.246 |  |  | -0.064 | 0.259 | 0 | 0.066 |  |  |  | 0.084 |  | -0.006 | 0.075 | 0.126 |
| PDSS2 (UniProt Q86YH6) | 0.23 | 0.025 | 0.184 | 0.157 |  | -0.286 | 0.15 |  | 0.162 | -0.034 | 0.078 | -0.058 | -0.083 | -0.118 | 0.149 | 0.049 | -0.031 | -0.038 | 0.075 | 0.098 |
| POM121 (UniProt Q96HA1) | -0.03 | 0.055 | -0.018 | 0.146 |  | -0.027 | -0.002 |  | -0.01 | 0.024 | -0.139 | 0.084 | -0.022 | 0.014 | 0.008 | 0.134 | -0.307 (active) | 0.003 | -0.016 | -0.043 |
| PRKACA (UniProt P17612) | 0.05 | -0.076 | -0.034 | 0.006 | -0.078 | 0.088 | -0.004 | 0.028 | 0.025 | 0.009 | -0.088 | 0.043 | -0.02 | -0.014 | 0.112 | 0.019 | 0.053 | 0.068 | 0.046 | -0.105 |
| PI4K2B (UniProt Q8TCG2) | -0.035 | -0.059 | -0.014 | -0.034 | -0.059 |  | 0.4 | -0.054 |  | 0.06 | -0.184 | 0.118 | 0.132 | -0.168 | -0.016 | 0.01 | -0.355 (active) | 0.051 |  | -0.045 |
| PCK2 (UniProt Q16822) | -0.339 (active) | -0.007 | 0.045 | -0.044 | -0.035 | 0.024 | -0.025 | 0.027 | -0.045 | 0.009 | 0.17 | -0.098 | 0.064 | 0 | -0.012 | 0 | 0.076 | 0.011 | 0.01 | 0 |
| PDIK1L (UniProt Q8N165) | -0.014 | 0.112 | -0.059 | 0.001 | 0.099 | -0.127 | 0.012 | 0.092 | 0.086 | 0.009 | -0.082 | 0.029 | 0.086 | -0.094 | 0.017 | 0.085 | 0.039 |  | -0.003 |  |
| PNN (UniProt Q9H307) | -0.004 | 0.083 | -0.047 | 0.125 | -0.017 | -0.14 | 0.031 | 0.056 | -0.037 | -0.043 | -0.154 | -0.05 | 0.034 |  | -0.003 | -0.032 | -0.08 | -0.015 | 0.022 | 0.012 |
| PSMB6 (UniProt P28072) | -0.055 | 0.075 | -0.018 | 0.044 | -0.062 | -0.014 | -0.027 | 0.018 | 0.035 | 0.01 | 0.096 | 0.059 | -0.049 | 0.011 | -0.029 | 0.049 | -0.037 | -0.017 | 0.003 | 0.444 (active) |
| PYGL (UniProt P06737) | -0.028 | 0.043 | -0.007 | -0.015 | -0.03 | 0.095 | -0.013 | 0.051 | -0.075 | -0.122 | 0.003 | -0.019 | 0.03 | -0.022 | -0.023 | 0.001 | 0.015 | -0.122 | 0.026 | 0.013 |
| PTK2B (UniProt Q14289) | 0.083 | -0.077 | 0.019 | 0.026 | 0.064 | 0.345 | -0.011 | -0.057 | -0.022 | -0.029 |  | 0.234 | 0.182 | -0.067 | 0.016 |  | -0.233 | 0.117 | -0.03 | -0.03 |
| PSMD7 (UniProt P51665) | -0.059 | 0.054 | -0.014 | 0.01 | -0.032 | -0.027 | -0.049 | -0.022 | 0.089 | 0.077 | -0.001 | 0.072 | -0.073 | 0.003 | -0.003 | 0.069 | 0.018 | -0.078 | -0.053 | 0.078 |
| PKN2 (UniProt Q16513) | 0.001 | -0.085 | 0.01 | -0.016 |  | -0.069 | 0.004 | 0.034 | -0.013 | 0.025 | -0.191 | -0.057 | 0.027 |  | 0.133 | 0.035 | -0.028 | 0 | 0.067 | -0.058 |
| PCID2 (UniProt Q5JVF3) | -0.136 | -0.025 | -0.07 |  | 0.087 | 0.009 | 0.039 | -0.023 | 0.175 | 0.157 | -0.171 | 0.246 | -0.02 | -0.028 | 0.058 | -0.005 | -0.096 | 0.013 | -0.138 | -0.149 |
